Reference: PubChem BioAssay (EPA / NIEHS)
Calls of active or inactive are those of the source. Rule for the calls: active = hit-call score of the fitted dose curve at least 0.9, where 1 is the maximum; inactive = score below 0.9.

Tests used:
[1] = target: CCAAT/enhancer-binding protein beta (Homo sapiens) (UniProt P17676); experiment: ATG_C_EBP_CIS: Attagene CIS-FACTORIAL HepG2 Assay for human CCAAT/Enhancer Binding Protein (C/EBP) beta (AID 2282927); conditions: HepG2 Attagene cis-factorial transcription factor reporter; actives raise or lower the signal
CCAAT/enhancer-binding protein beta (Homo sapiens), sequence (P17676 whole entry, looked up): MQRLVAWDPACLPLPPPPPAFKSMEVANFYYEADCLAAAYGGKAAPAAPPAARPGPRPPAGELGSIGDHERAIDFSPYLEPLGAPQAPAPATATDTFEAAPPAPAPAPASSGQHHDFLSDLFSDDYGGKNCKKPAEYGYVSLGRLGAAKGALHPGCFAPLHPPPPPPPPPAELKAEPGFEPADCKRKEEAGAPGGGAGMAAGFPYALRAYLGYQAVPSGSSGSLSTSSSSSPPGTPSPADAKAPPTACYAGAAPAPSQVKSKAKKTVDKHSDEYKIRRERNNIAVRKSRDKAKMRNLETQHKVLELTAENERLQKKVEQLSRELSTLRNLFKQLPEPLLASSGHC
Procedure, shortened: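 HepG2, transient MRTU transfection, 24 h treatment. RT-PCR plus CE fluorescence; DMSO negative control, bidirectional fit.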

[2] = ATG_CMV_CIS: Attagene CIS-FACTORIAL HepG2 Assay for human CMV (Internal Marker) (AID 2282928); conditions: HepG2 CMV promoter reporter, transcription factor profiling; actives raise or lower the signal;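 note: endpoint acts as a background internal control marker rather than a target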
Procedure, shortened: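 Bidirectional fits against DMSO are applied to reporter mRNA, read by RT-PCR with capillary electrophoresis, from HepG2 cells exposed 24 h. The endpoint serves as an internal CMV background marker within the cis-factorial reporter panel.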

[3] = ATG_DR4_LXR_CIS: Attagene CIS-FACTORIAL HepG2 Assay for human Liver X Receptor (LXR), DR4 submotif (AID 2282929); conditions: HepG2 Attagene DR4 cis-reporter, mRNA transcription; actives raise or lower the signal
Procedure, shortened: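 Total RNA from 24 h-treated, MRTU-transfected HepG2 cells underwent reverse transcription, PCR, fluorescent primer extension and restriction digestion before capillary electrophoresis. Both increases and decreases in reporter signal were fitted against DMSO.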

[4] = target: Aryl hydrocarbon receptor (Homo sapiens) (UniProt P35869); experiment: ATG_Ahr_CIS: Attagene CIS-FACTORIAL HepG2 Assay for human Aryl Hydrocarbon Receptor (Ahr) (AID 2282930); conditions: HepG2 AhR cis-factorial reporter transcription; actives raise or lower the signal
Aryl hydrocarbon receptor (Homo sapiens), sequence (P35869 whole entry, looked up): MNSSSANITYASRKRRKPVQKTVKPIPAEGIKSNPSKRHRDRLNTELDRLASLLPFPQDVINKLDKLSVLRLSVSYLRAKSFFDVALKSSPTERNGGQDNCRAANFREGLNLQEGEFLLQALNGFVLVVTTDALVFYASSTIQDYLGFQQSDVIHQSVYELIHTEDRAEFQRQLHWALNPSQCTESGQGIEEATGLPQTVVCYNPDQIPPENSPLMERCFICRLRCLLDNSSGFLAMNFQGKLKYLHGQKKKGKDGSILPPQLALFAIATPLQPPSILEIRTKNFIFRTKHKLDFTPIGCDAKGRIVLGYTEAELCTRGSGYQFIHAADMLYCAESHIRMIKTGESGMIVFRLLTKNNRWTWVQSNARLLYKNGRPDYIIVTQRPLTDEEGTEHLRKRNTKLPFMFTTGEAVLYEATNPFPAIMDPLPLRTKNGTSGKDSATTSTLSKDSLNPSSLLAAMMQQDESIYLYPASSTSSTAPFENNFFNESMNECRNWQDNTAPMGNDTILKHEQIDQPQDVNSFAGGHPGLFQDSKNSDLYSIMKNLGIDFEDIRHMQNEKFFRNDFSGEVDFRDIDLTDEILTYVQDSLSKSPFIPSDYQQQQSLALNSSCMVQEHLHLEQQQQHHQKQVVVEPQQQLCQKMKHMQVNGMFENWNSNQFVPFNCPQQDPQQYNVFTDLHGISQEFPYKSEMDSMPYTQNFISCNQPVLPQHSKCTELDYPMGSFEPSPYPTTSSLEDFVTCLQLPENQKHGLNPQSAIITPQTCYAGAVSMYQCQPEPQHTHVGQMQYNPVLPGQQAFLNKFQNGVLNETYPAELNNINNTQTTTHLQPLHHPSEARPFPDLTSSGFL
Procedure, shortened: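 Endogenous factor activity is tracked through cis-promoter reporter units transfected into HepG2 cells. Transcript levels at 24 h are read by fluorescent RT-PCR and capillary electrophoresis, with activity in either direction scored relative to DMSO.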

[5] = ATG_AP_1_CIS: Attagene CIS-FACTORIAL HepG2 Assay for human Activator Protein 1 (AP-1) (AID 2282931); conditions: HepG2 Attagene cis-factorial AP-1 reporter mRNA; actives raise or lower the signal
Procedure, shortened: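 HepG2, transient cis-reporter transfection; 24 h; readout RT-PCR/CE fluorescence; DMSO baseline, gain and loss fitted.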

[6] = ATG_AP_2_CIS: Attagene CIS-FACTORIAL HepG2 Assay for human Activator Protein 2 (AP-2) (AID 2282932); conditions: HepG2 AP-2 cis-reporter, Attagene transcription factor profiling; actives raise or lower the signal
Procedure, shortened: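 Read-out: fluorescent reporter mRNA via RT-PCR and capillary electrophoresis, 24 h post-dose in transiently transfected HepG2. Endogenous factors drive cis-promoter reporters; gain or loss of signal fitted bidirectionally against DMSO.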

[7] = ATG_BRE_CIS: Attagene CIS-FACTORIAL HepG2 Assay for human Bone Morphogenetic Protein (BMP) Response Element (BRE) (AID 2282933); conditions: HepG2 BMP response element reporter, Attagene transcription factor profiling; actives raise or lower the signal
Procedure, shortened: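 HepG2 cells transiently transfected with CIS reporter units (endogenous TF activity, BMP response element), dosed 24 h. Reporter mRNA quantified by RT-PCR, fluorescent labelling and capillary electrophoresis; bidirectional fit vs DMSO baseline.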

[8] = target: Retinoic acid receptor alpha (Homo sapiens) (UniProt P10276); experiment: ATG_DR5_RAR_CIS: Attagene CIS-FACTORIAL HepG2 Assay for human Retinoic Acid Receptor Alpha (RARE), DR5 submotif (AID 2282934); conditions: HepG2 Attagene cis-factorial RARE DR5 reporter, mRNA; actives raise or lower the signal;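 for AC50: reporter responds to endogenous RAR alpha beta and gamma in HepG2 not RARA alone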
Retinoic acid receptor alpha (Homo sapiens), sequence (P10276 whole entry, looked up): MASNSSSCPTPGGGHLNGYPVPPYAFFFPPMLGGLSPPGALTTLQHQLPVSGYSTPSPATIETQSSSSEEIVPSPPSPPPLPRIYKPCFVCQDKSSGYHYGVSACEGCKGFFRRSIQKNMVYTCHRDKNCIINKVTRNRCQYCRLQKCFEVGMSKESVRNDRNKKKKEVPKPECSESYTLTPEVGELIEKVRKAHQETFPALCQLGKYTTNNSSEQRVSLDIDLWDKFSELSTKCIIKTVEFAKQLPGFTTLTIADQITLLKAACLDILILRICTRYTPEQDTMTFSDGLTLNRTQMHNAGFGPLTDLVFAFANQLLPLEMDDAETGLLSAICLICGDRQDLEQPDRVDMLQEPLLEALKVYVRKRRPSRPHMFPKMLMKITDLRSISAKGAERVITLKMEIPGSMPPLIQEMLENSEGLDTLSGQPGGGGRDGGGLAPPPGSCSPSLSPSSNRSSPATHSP
Procedure, shortened: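 After 24 h of chemical exposure, transiently transfected HepG2 cells were lysed for total RNA; the DR5-regulated reporter transcript was quantified via RT-PCR and capillary electrophoresis, with activity fitted bidirectionally against DMSO.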

[9] = ATG_CRE_CIS: Attagene CIS-FACTORIAL HepG2 Assay for human cAMP Responsive Element (CRE) binding protein 3 (AID 2282926); conditions: HepG2 CRE cis-reporter, Attagene multiplexed mRNA; actives raise or lower the signal
Procedure, shortened: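 Induced reporter mRNA from a CRE cis element, measured in HepG2 among many multiplexed units at 24 h. Detection used RT-PCR plus capillary electrophoresis of fluorescent fragments; DMSO served as negative control.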

SMILES	outcome [1]	AC50 [2]	outcome [3]	outcome [4]	outcome [5]	outcome [6]	outcome [7]	outcome [8]	outcome [2]	outcome [9]	AC50 [8]	AC50 [4]	AC50 [5]	AC50 [3]
C#C[C@]1(O)CC[C@H]2[C@@H]3CCc4cc(OC)ccc4[C@H]3CC[C@@]21C	inactive	48.2 µM (active)	inactive	inactive	inactive	inactive	inactive	inactive						
FC1CC(F)(F)C(F)(F)C1(F)F (centres undefined)	inactive		inactive	inactive	inactive	inactive	inactive	inactive	inactive					
FC(F)(F)C(F)(F)C(F)(F)N(C(F)(F)C(F)(F)C(F)(F)F)C(F)(F)C(F)(F)C(F)(F)F	inactive		inactive	inactive	inactive	inactive	inactive	inactive	inactive	inactive				
O=P(O)(O)OCCC(F)(F)C(F)(F)C(F)(F)C(F)(F)C(F)(F)C(F)(F)F	inactive		inactive	inactive	inactive	inactive	inactive	inactive	inactive	inactive				
CCCCOCCOCCOC(=O)CCCCC(=O)OCCOCCOCCCC	inactive		inactive	inactive	inactive	inactive	inactive	inactive	inactive					
FC(F)(F)C(F)(F)C(F)(F)CI	inactive		inactive	inactive	inactive	inactive	inactive	inactive	inactive	inactive				
FC(F)(F)C(F)(F)C(F)(F)C(F)(F)C(F)(F)C(F)(F)CC1CO1 (centres undefined)	inactive		inactive	inactive	inactive	inactive	inactive	inactive	inactive	inactive				
O=C(O)C(F)(F)C(F)(F)C(F)(F)C(F)(F)F	inactive		inactive	inactive	inactive	inactive	inactive	inactive	inactive	inactive				
C=CC(F)(F)C(F)(F)C(F)(F)C(F)(F)C(F)(F)C(F)(F)C(F)(F)C(F)(F)C=C	inactive		inactive	inactive	inactive	inactive	inactive	inactive	inactive	inactive				
CCO[Si](CCC(F)(F)C(F)(F)C(F)(F)C(F)(F)C(F)(F)C(F)(F)F)(OCC)OCC	inactive		inactive	inactive	inactive	inactive	inactive	inactive	inactive					
C=CC(=O)OCC(F)(F)C(F)(F)C(F)(F)C(F)(F)C(F)(F)C(F)(F)C(F)(F)F	inactive		inactive	inactive	inactive	inactive	inactive		inactive		12.1 µM (active)			
FC(F)(F)C(F)(F)C(F)(F)C(F)(F)C(F)(F)C(F)(F)C(F)(F)C(F)(F)F	inactive		inactive	inactive	inactive	inactive	inactive	inactive	inactive	inactive				
NC(=O)C(F)(F)C(F)(F)C(F)(F)C(F)(F)F	inactive		inactive	inactive	inactive	inactive	inactive	inactive	inactive	inactive				
FC(F)(F)C(F)(F)C(F)(F)C(F)(F)C(F)(F)CCI	inactive	97.7 µM (active)	inactive			inactive	inactive	inactive		inactive		32.1 µM (active)	59.9 µM (active)	
Cc1cccc(N(C)C)c1	inactive		inactive	inactive	inactive	inactive	inactive	inactive	inactive	inactive				
CNC(=S)NC	inactive		inactive	inactive	inactive	inactive	inactive	inactive	inactive	inactive				
C(=C(c1ccccc1)c1ccccc1)c1ccccc1	inactive	30 µM (active)		inactive		inactive	inactive	inactive		inactive			36.7 µM (active)	59 µM (active)
O=C(Cl)C(F)(F)C(F)(F)C(F)(F)C(F)(F)C(F)(F)C(F)(F)C(F)(F)C(F)(F)F	inactive			inactive		inactive	inactive	inactive	inactive				16.1 µM (active)	13 µM (active)
FC(F)(F)C(F)(F)C(F)(F)C(F)(F)C(F)(F)C(F)(F)C(F)(F)C(F)(F)CCS	inactive		inactive	inactive	inactive	inactive	inactive	inactive	inactive	inactive				
CCCCCCCOC(=O)c1ccccc1C(=O)OCCCCCCC	inactive		inactive	inactive	inactive	inactive	inactive	inactive	inactive	inactive				
Nc1cc(Cl)c(N)c(Cl)c1	inactive		inactive		inactive	inactive	inactive	inactive	inactive			6.21 µM (active)		
O=C(OCCOCCOCCOC(=O)c1ccccc1)c1ccccc1	inactive		inactive	inactive	inactive	inactive	inactive	inactive	inactive					
O=S(=O)(OCC(F)F)C(F)(F)F	inactive		inactive	inactive	inactive	inactive	inactive	inactive	inactive					
FC(F)(F)C(F)(F)C(F)(F)C(F)(F)C(F)(F)C(F)(F)CCS	inactive		inactive	inactive	inactive	inactive	inactive	inactive	inactive	inactive				
FC(F)(F)C(F)(F)C(F)(F)C(F)(F)C(F)(F)C(F)(F)C(F)(F)Br	inactive		inactive	inactive	inactive	inactive	inactive	inactive	inactive	inactive				
Cc1ccc(S(=O)(=O)OCC(F)(F)C(F)(F)C(F)(F)C(F)(F)C(F)(F)C(F)F)cc1	inactive		inactive	inactive	inactive	inactive	inactive	inactive	inactive					
